# In all, about 1,200 compounds went through this assay and about 400 (33%) were called active. How the calls were made is not given here. Only a sample is shown. Measured potencies and affinities stand elsewhere.
# Experiment: mammalian cell cytotoxicity, dose response, cytotoxicity control (AID 434958);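 further: cells exposed to compound for 72 hours before readout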
# Conditions: cytotoxicity counter-screen; series mostly up to 40 µM
row,Structure (SMILES),outcome
1,O=C(OCC(=O)c1ccc[nH]1)C1=COCCO1,inactive
2,COc1ccc(C(=O)n2c(SC)nc3cc4c(cc32)OCCO4)cc1,inactive
3,Cc1ccc(OC(=O)COc2ccccc2)c(-n2nc3ccccc3n2)c1,inactive
4,N#Cc1c(SCC(=O)O)nc(N2CCCCC2)c2c1CCCC2,inactive
5,Cc1cccc(C)c1OCC(=O)NNC(=O)CNC(=O)c1ccc(OC(F)F)cc1,inactive
6,CCn1c(SCc2nc(-c3cccs3)no2)nnc1-c1c[nH]c2ccccc12,inactive
7,C=C(C)COc1ccc(-c2nc(N)ncc2Oc2ccc(OC)cc2)c(O)c1,inactive
8,COc1cccc(CNC(=O)C(Cc2ccccc2)n2cccc2)c1 (configuration not stated),inactive
9,CC(=O)C1=C(C)NC(SCC(=O)c2ccccc2)=C(C#N)C1CC(C)C (configuration not stated),inactive
10,Nc1nc2ccccc2n1C(=O)c1cccs1,inactive
11,O=C(COc1ccccc1)NNC(=O)c1cc2ccccc2oc1=O,inactive
12,COCCNC(=O)COc1ccc(Oc2ccccc2)cc1,inactive
13,O=C1Nc2c(ccc(Cl)c2Cl)C(=O)C1(F)c1ccccc1 (configuration not stated),inactive
14,CCOC(=O)c1cnn(-c2ncnc3sc4c(c23)CCC4)c1N,inactive
15,Cc1cc(C(=O)Nc2ccc(Br)cc2F)n(-c2ccccc2)n1,inactive
16,Cc1cc(=O)n2c(-c3ccccc3C)n[nH]c2n1,inactive
17,Cc1ccc(NC(=O)/C=C\C(=O)O)c([N+](=O)[O-])c1,inactive
18,CC(=O)Nc1ccc(S(=O)(=O)Nc2cccc3cccnc23)cc1,inactive
19,Cc1ccc(C)c(SCC(=O)OCC(=O)N2CC(C)OC(C)C2)c1 (configuration not stated),inactive
20,COc1ccccc1CNC(=O)COC(=O)C1=COCCO1,inactive
21,O=C(CC1SC(=O)NC1=O)Oc1ccc(/C=N/NC(=O)c2ccccc2O)cc1 (configuration not stated),inactive
22,Cc1oc(C(C)(C)C)cc1C(=O)Nc1ccc2c(c1)OCCO2,inactive
23,CCOC(=O)c1ccc(NC(=O)Cc2coc3cc4c(cc23)CCC4)cc1,inactive
24,COc1ccc2[nH]c3c(c2c1)CCN=C3C,inactive

row,Structure (SMILES),outcome
1,O=C(COC(=O)C1CC1)c1c[nH]c2ccccc12,inactive
2,C=CCN(C(=O)CN1CCOCC1)c1nc(C)c(-c2ccccc2)s1,inactive
3,N#CCOC(=O)/C=C/c1ccc2c(c1)OCO2,inactive
4,CCc1cc2c(-c3ccccc3)cc(=O)oc2cc1OC(C)C(C)=O (configuration not stated),inactive
5,COc1cc(NC(=O)c2cccc(Cl)c2)c(OC)cc1NC(=O)CN1CCCCC1,inactive
6,COc1ccc(NC(=O)c2cc(Br)ccc2Cl)c(OC)c1,inactive
7,Cc1cccc(NC(=S)NC2CC3C=CC2C3)c1 (configuration not stated),inactive
8,CCSc1nnc(NC(=O)Cn2cnc3ccccc3c2=O)s1,inactive
9,CCC(C(=O)NC1C(=O)N2C(C(=O)O)=C(CSc3nnc(C)s3)CSC12)c1ccccc1 (configuration not stated),inactive
10,Cc1ccc(-n2nnnc2Sc2nc([N+](=O)[O-])nn2C)c(C)c1,inactive
11,Cn1nnnc1SCC(=O)Nc1ccccc1[N+](=O)[O-],inactive
12,O=C(Nc1ccccc1)Nc1csc2ccccc12,inactive
13,O=C(NC1CCCCC1)C1CCN(c2nccs2)CC1,inactive
14,O=C(NC1c2ccccc2-c2ccccc21)c1ccco1,inactive
15,Cc1ccc(/C=N/NC(=O)c2cccs2)s1,inactive
16,C/C(=N/NC(=O)c1cccs1)c1ccc(NC(=O)COc2ccc(Cl)cc2)cc1,inactive
17,CCOc1ccc2nc(NC(=O)c3cnccn3)sc2c1,inactive
18,Cc1cc(C)c(-c2c(O)c3ccccc3n(C)c2=O)c(C)c1,inactive
19,Cc1cc(Br)ccc1NC(=O)CN1C(=O)C2CC=CCC2C1=O (configuration not stated),inactive
20,COc1cc(OC)cc(-c2c(C#Cc3ccsc3)c3cc(-c4ccc(OC)nc4)ccc3n2C)c1,inactive
21,CCOc1cccc(=O)c2c(C)n(Cc3ccccc3)c(C)c12,inactive
22,CCOc1cc(N2CCOCC2)c(OCC)cc1NC(=O)c1cc(C)cc(C)c1,inactive
23,Cn1c(=O)[nH]c(=O)c2c1nc(Br)n2CCC(=O)c1ccccc1,inactive
24,C=CCSc1nnc2c(n1)OC(c1c(C)[nH]n(-c3ccccc3)c1=O)Nc1ccccc1-2 (configuration not stated),inactive

row,Structure (SMILES),outcome
1,CCCCCc1ccc(-c2ccc(/C=C/C(N)=O)cc2)nc1,inactive
2,CN1c2ccccc2C(=O)NC1c1ccc([N+](=O)[O-])s1 (configuration not stated),inactive
3,Cc1cccc(Cl)c1NC(=S)NN,inactive
4,CCOC(=O)c1sc(NC(=O)Cn2nnc3sc4c(c3c2=O)CCC(C(C)(C)C)C4)nc1C (configuration not stated),inactive
5,CC1CCCN(C(=O)C2CCN(c3ncnc4c3nc3n4CCCCC3)CC2)C1 (configuration not stated),inactive
6,CCOC(=O)NC1c2ccccc2Oc2ccccc21,inactive
7,O=C(NNC(=O)c1ccc(Oc2cc(Cl)cc(Cl)c2)o1)c1ccccc1,inactive
8,CC(=O)c1ccccc1OCCOc1ncnc2sccc12,inactive
9,COc1ccc([N+](=O)[O-])cc1NS(=O)(=O)c1ccc(C(=O)N2CCCC2)cc1,inactive
10,O=C(Cc1ccccc1)NC(=S)Nc1ccc(N2CCCCC2)cc1,inactive
11,CC(=O)c1ccc(NC(=S)Nc2ccc(N3CCOCC3)cc2)cc1,inactive
12,Cc1ccc(CNC(=O)c2cn(C)c3ccc(S(=O)(=O)N4CCOCC4)cc3c2=O)cc1,inactive
13,Cc1cccc2nc(COc3ccc4ccccc4c3Br)cn12,inactive
14,COC(=O)C1=C(C)NC(=O)/C1=C\c1cc(C)n(-c2cc(C)cc(C)c2)c1C,inactive
15,CCOC(=O)CNC(=O)c1cccnc1Oc1ccc(Cl)cc1,inactive
16,COc1ccccc1NS(=O)(=O)c1cccc(N2CC(O)=C(c3ccccc3)C2=N)c1,inactive
17,O=C(CCN1C(=O)c2ccccc2S1(=O)=O)Nc1ccc(Cl)cc1,inactive
18,CCC(=O)NC(=S)Nc1ccc(NC(=O)c2ccccc2[N+](=O)[O-])cc1,inactive
19,CC(/C=N/NC(=O)c1cc(-c2cccs2)[nH]n1)=C\c1ccccc1,inactive
20,Cc1ccc(C)c(SCc2noc(C(=O)NCC3CCCO3)c2C(=O)O)c1 (configuration not stated),inactive
21,O=C(O)Cc1csc(Nc2cccc(Cl)c2)n1,inactive
22,COC(=O)c1ccc(/C=N/Nc2nc(-c3ccc(C)cc3)cs2)cc1,inactive
23,CCOC(=O)N1CCN(CC(=O)Nc2nnc(C(F)(F)F)s2)CC1,inactive
24,COC(=O)N1C(=O)[C@](Cc2ccccc2)(c2ccccc2)N1C(=O)OC,inactive
